Experimental data from PubChem BioAssay (NCI).
Compounds without any hit were thinned out: in the full panel of roughly 83,000, 20% have a hit.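 Method: cells in 96-well plates; compound added at one concentration; 48 h incubation; percent growth measured; values under 10 scored active.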 Values without a mark were called inactive. Active and inactive are the calls of the source.

Each compound was assayed on HCC-2998 colon (assay: NCI-60 one-dose screen, 48 h (100 = growth as untreated, 0 = no growth, -100 = all killed)). Conditions: 10 µM unless noted.
Procedure: Growth inhibition of the HCC-2998 human tumor cell line is measured as a screen for anti-cancer activity. Cells are grown in 96 well plates and exposed to the test compound for 48 hours. Compounds are tested at a single concentration, which is 10^-5 M for most compounds. The reported endpoint is percent growth (GI% or GIPRCNT), where numbers from 0 - 100% represent growth inhibition, and numbers from -100% - 0 represent cell death. For example, a value of 40 represents 60% growth inhibition. A value of 0 means no net growth occurred over the course of the experiment. A value of -40 indicates 40% of cells at the beginning of the experiment died by the end of the experiment. A value of -100 means all cells are dead at the end of the experiment.
NCI-60 Human Tumor Cell Lines Screen was performed using the standard one-dose NCI protocol, which is described in more detail at https://dtp.cancer.gov/discovery_development/nci-60/default.htm.
Compounds with GIPRCNT values below 10 were considered active. Activity score was based on GIPRCNT using the following formula: […]
Score is 0 for GIPRCNT values of 100 or above, 50 for GIPRCNT values of 0, and 100 for GIPRCNT values of -100.

**Q.** For CN(C)c1ncc(/C=C2\SC(=S)N(Cc3ccccc3Cl)C2=O)s1, which growth is on record?
**A.** 102%

**Q.** Which growth does the source give for NS(=O)(=O)c1ccc(-n2cc(CC=O)nn2)cc1 here?
**A.** 97.9%

**Q.** With CN1CCN(c2ccc(C(=O)Nc3cccc(-c4cn(-c5ccc(S(N)(=O)=O)cc5)nn4)c3)cc2C(F)(F)F)CC1 as the compound, how does the growth read?
**A.** 88.3%

**Q.** CCN1C(=O)N(CC)C2SC(N/N=C/c3cccs3)=NC21 (stereo not given) was tested. Which growth did it give?
**A.** 15.4%

**Q.** How did the growth turn out when O=C1[C@@H]2Cc3c([nH]c4ccccc34)[C@H](c3c(Cl)cccc3Cl)N2C(=O)CN1C1CCN(Cc2ccccc2)CC1 was run?
**A.** 10.6%

**Q.** For O=C1/C(=C/c2ccccc2[N+](=O)[O-])Oc2ccc(O)cc21, which growth is on record?
**A.** 73.3%

**Q.** For Cc1ccc(Nc2ncnc3c2c(C)nn3-c2ccc([N+](=O)[O-])cc2)cc1, which growth is on record?
**A.** 97.4%

**Q.** Which growth does the source give for COc1ccc(/C=N\NC(=O)c2ccc3nc(-c4ccc(Br)cc4)[nH]c3c2)cc1 here?
**A.** 59.4%

**Q.** With COc1cnc2c(c1)C(=O)c1c-2n(CCCn2ccnc2)c(=O)c2cc(OC)c(OC)cc12 as the compound, how does the growth read?
**A.** 24.6%

**Q.** CN1CCN(c2ccc3c(C(N)=O)c(NC(=O)c4ccc(C(C)(C)C)cc4)sc3c2)CC1 was tested. Which growth did it give?
**A.** 96.2%

**Q.** How did the growth turn out when Oc1ccc(CSc2nnc(-c3ccncc3)o2)c2cccnc12 was run?
**A.** 30.2%

**Q.** How did the growth turn out when COc1ccccc1/C=C/C(=O)c1nnn(-c2ccc(C(=O)O)cc2)c1C was run?
**A.** 102%

**Q.** Cc1ccccc1NC1CC(=O)N(c2ccc(Cl)cc2Cl)C1=O (stereo not given) was tested. Which growth did it give?
**A.** 109%

**Q.** How did the growth turn out when CCOC(=O)/C(F)=C/C1CC1CCc1cccc(C(F)(F)F)c1 (stereo not given) was run?
**A.** 109%

**Q.** CCOC(=O)c1c(NCC(=O)Nc2ccc(Br)cc2)sc2c1CCCC2 was tested. Which growth did it give?
**A.** 67.9%

**Q.** Cc1cn(-c2cc(NC(=O)c3cncc(C#Cc4cnc5ccc(O[C@H]6CCOC6)nn45)c3)cc(C(F)(F)F)c2)cn1 was tested. Which growth did it give?
**A.** 84.7%

**Q.** With Cc1ccc(NC(=O)c2cccc(CN3CCN(C)CC3)c2)cc1Oc1ccc(-c2[nH]nc3ncnc(N)c23)cc1 as the compound, how does the growth read?
**A.** 99.4%

**Q.** With Cc1nn(-c2ccccc2)c2nc(CCl)[nH]c(=O)c12 as the compound, how does the growth read?
**A.** 108%

**Q.** CC(=O)c1sc(Nc2cccc(Nc3nc(C)c(C)s3)c2)nc1C was tested. Which growth did it give?
**A.** 80.1%

**Q.** Which growth does the source give for CCOC(=O)/C(F)=C/C1CC1C1CCCCC1 (stereo not given) here?
**A.** 107%

**Q.** For CCN1CCN(c2cc(C(=O)Nc3nc4ccc(Oc5ccnc(C(=O)NC)c5)cc4s3)cc(C(F)(F)F)c2)CC1, which growth is on record?
**A.** 90.3%

**Q.** CC(=O)Nc1nc2c(s1)C1=CC[C@H]3[C@@H]4CC[C@H](C(C)=O)[C@@]4(C)CC[C@@H]3[C@@]1(C)CC2 was tested. Which growth did it give?
**A.** 96.9%

**Q.** Which growth does the source give for CCCCSc1nnc(-c2ccc(-c3ccc(Cl)cc3)nc2C)o1 here?
**A.** 100%

**Q.** Which growth does the source give for C#C[C@]1(O)CC[C@H]2[C@@H]3CC=C4c5sc(Nc6cccc(C)n6)nc5CC[C@]4(C)[C@H]3CC[C@@]21C here?
**A.** 47.5%

**Q.** With C=CCn1c(SCC(=O)Nc2cccc(C(=O)/C=C/c3ccc(C)cc3)c2)nc2ccccc2c1=O as the compound, how does the growth read?
**A.** 87.2%

**Q.** CN1C(=O)N(C)C2Nn3c(s/c(=C\c4ccccn4)c3=O)=NC21 (stereo not given) was tested. Which growth did it give?
**A.** 109%

**Q.** How did the growth turn out when COC(=O)[C@@]1(C)CC[C@]2(C)CC[C@]3(C)C(=CC(=O)[C@@H]4[C@@]5(C)Cc6c(n(CC#CCN7CCN(C)CC7)c7ccccc67)C(C)(C)[C@@H]5CC[C@]43C)[C@@H]2C1 was run?
**A.** 94.8%

**Q.** With C=C(C)C(=O)O[C@H]1C[C@@]2(C)OC(=CC2=O)[C@H](C)[C@H](O)[C@H]2OC(=O)C(=C)[C@@H]21 as the compound, how does the growth read?
**A.** 114%

**Q.** Which growth does the source give for O=C1NC(=O)/C(=C/c2ccc(OCc3cc4ccccc4nc3Cl)cc2)S1 here?
**A.** 105%

**Q.** COc1ccc2c(C3=C(c4cn(C)c5ccccc45)C(=O)NC3=O)coc2c1 was tested. Which growth did it give?
**A.** 28.2%

**Q.** How did the growth turn out when CC(C)Sc1nc(NC2CC2)c(C#N)c(-c2ccccc2)n1 was run?
**A.** 89.9%

**Q.** Oc1ccc(CSc2nnc(-c3cnccn3)n2-c2ccccc2)c2cccnc12 was tested. Which growth did it give?
**A.** 42.1%

**Q.** With COc1ccc(S(=O)(=O)NCCCNc2nccc(-n3cnc4ccccc43)n2)cc1 as the compound, how does the growth read?
**A.** 111%

**Q.** How did the growth turn out when CC(=O)Nc1ccc(NC(=O)Nc2cccc(-c3nc(-c4ccc(NC(=O)c5cccnc5)cc4Cl)no3)c2)cc1C(F)(F)F was run?
**A.** -77.6% (active)

**Q.** C/C(=N/Nc1nc(N/N=C(/C)c2ccc([N+](=O)[O-])cc2)nc(N2CCOCC2)n1)c1ccc([N+](=O)[O-])cc1 was tested. Which growth did it give?
**A.** 96%

**Q.** Which growth does the source give for O=C(NCCCNc1cc(-c2cn(-c3ccccc3)nc2-c2cccc(O)c2)ccn1)Nc1cc(C(F)(F)F)cc(C(F)(F)F)c1 here?
**A.** 66.8%

**Q.** With CC(C)(C)CC(C)(C)n1nnnc1C(Nc1ccccc1)c1cc2cccc3ccc4cccc1c4c32 (stereo not given) as the compound, how does the growth read?
**A.** 90.8%

**Q.** For NC(N)=NS(=O)(=O)c1ccc(N=NC2C(=O)NN(c3ccccc3)C2=O)cc1 (stereo not given), which growth is on record?
**A.** 103%

**Q.** Which growth does the source give for CC(=O)NC(C)(C)C(=O)N1CCC[C@H]1C(=O)NC(C)(C)C(=O)N[C@@H](C)C(=O)NC(C)(C)C(=O)NC(C)(C)C(=O)N[C@@H](CCC(N)=O)C(=O)NC(C)(C)C(=O)N[C@H](C(=O)NC(C)(C)C(=O)NCC(=O)N[C@@H](CC(C)C)C(=O)NC(C)(C)C(=O)N1CCC[C@H]1C(=O)N[C@H](C(=O)NC(C)(C)C(=O)NC(C)(C)C(=O)N[C@@H](CCC(N)=O)C(=O)N[C@@H](CCC(N)=O)C(=O)N[C@H](CO)Cc1ccccc1)C(C)C)C(C)C here?
**A.** 39.7% [4.25 µM]

**Q.** For C#C[C@]1(O)CC[C@H]2[C@@H]3CC=C4c5sc(Nc6nc(C)cc(OC)n6)nc5CC[C@]4(C)[C@H]3CC[C@@]21C, which growth is on record?
**A.** 80.9%
